Results filed as inconclusive are left out. Calls of active or inactive are those of the source. Rule for the calls: active = hit-call score of the fitted dose curve at least 0.9, where 1 is the maximum; inconclusive = response in the unintended direction; inactive = score below 0.9.

Chain of human Retinoid X Receptor beta (RXRb), RXRB (gene 6257) (P28702 whole entry, looked up): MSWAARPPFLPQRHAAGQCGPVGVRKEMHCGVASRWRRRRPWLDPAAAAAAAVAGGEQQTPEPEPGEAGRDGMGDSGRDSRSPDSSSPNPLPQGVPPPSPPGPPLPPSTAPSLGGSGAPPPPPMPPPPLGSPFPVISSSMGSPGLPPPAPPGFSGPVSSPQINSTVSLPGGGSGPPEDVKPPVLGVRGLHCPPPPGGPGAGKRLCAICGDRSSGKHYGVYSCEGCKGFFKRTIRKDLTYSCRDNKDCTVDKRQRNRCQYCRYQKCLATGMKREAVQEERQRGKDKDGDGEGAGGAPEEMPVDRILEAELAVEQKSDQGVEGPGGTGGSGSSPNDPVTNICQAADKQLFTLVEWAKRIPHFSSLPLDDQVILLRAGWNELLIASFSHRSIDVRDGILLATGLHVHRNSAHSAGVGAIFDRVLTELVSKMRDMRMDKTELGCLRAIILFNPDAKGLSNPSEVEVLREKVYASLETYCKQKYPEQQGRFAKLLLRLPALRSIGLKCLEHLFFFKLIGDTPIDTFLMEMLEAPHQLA

The assay has as its target human Retinoid X Receptor beta (RXRb), RXRB (gene 6257) (UniProt P28702). The experiment in a line: ATG_RXRb_TRANS: Attagene TRANS-FACTORIAL HepG2 Assay for human Retinoid X Receptor beta (RXRb) (AID 2283013). The protocol: ATG_TRANS is a cell-based, multiplexed-readout assay that uses HepG2, a human liver cell line, with measurements taken at 24 hours after chemical dosing in a 24-well plate.ATG_RXRb_TRANS is one of 30 assay component(s) measured or calculated from the ATG_TRANS assay. It is designed to make measurements of mRNA induction, a form of inducible reporter, as detected with fluorescence intensity signals by Reverse transcription polymerase chain reaction (RT-PCR) and Capillary electrophoresis technology.Data from the assay component ATG_RXRb_TRANS was analyzed into 1 assay endpoint. This assay endpoint, ATG_RXRb_TRANS, was analyzed in the positive analysis fitting direction relative to DMSO as the negative control and baseline of activity. Using a type of inducible reporter, measures of mRNA for gain-of-signal activity can be used to understand the reporter gene at the transcription factor-level as they relate to the gene RXRB. Furthermore, this assay endpoint can be referred to as a primary readout, because this assay has produced multiple assay endpoints where this one serves a reporter gene function. To generalize the intended target to other relatable targets, this assay endpoint is annotated to the nuclear receptor intended target family, where the subfamily is non-steroidal.
Human liver HepG2 cells are transiently transfected with multiple reporter transcription units (MRTUs) in 6-well plates using FuGene 6 reagent (Roche; 3 ml FuGene/1 mg DNA). The MRTU constructs are regulated by a cis-regulating element (promoter). […] A major difference between the CIS and TRANS system is that in CIS activities of endogenous TFs are measured, whereas the TRANS assay evaluates changes in activities of exogenous, chimeric NR-Gal4 proteins. […] At the end of 24 hour incubation, total RNA was isolated using TriZol reagent (Invitrogen). The isolated RNA is then reverse-transcribed using oligo(dT) primer and Mo-MLV reverse transcriptase (Invitrogen) with DNAse I (Ambion) treatment for 30 min. The one-tenth of the produced cDNA was amplified by PCR using Taq DNA polymerase (Invitrogen) and two reporter sequence-specific primers. The PCR products were fluorescently labeled by primer extension with 6-arboxyfluorescein (6-FAM) 5'-labeled reporter sequence-specific primer (2 min at 95 C, 20 s at 68 C and 10 min at 72 C) and these products were digested with 5U of HpaI (New England Biolabs) for 2h at 37 C. The fragments were purified using Qiaquick PCR columns (Qiagen), analyzed on an ABI 3130xL genetic analyzer (Applied Biosystems) with peak positions identified by using a set of X-rhodamine (ROX)-labeled MapMarker1000 molecular weight standards (BioVentures). The raw capillary electrophoresis data was processed using Attagraph software (Attagene).
For the molecule `CCCCCCCCCc1ccc(OCCO)cc1`, the molecule was called inactive. As for `CSc1ccc(O)cc1C`, the molecule was called inactive. Same read-out and setting: for `O=c1cccc[nH]1` the value was “inactive”; for `OCCCCl`, “inactive”. Consider `Cc1cccc(C)n1`, for which the molecule was called inactive. Still for that read-out and setting: as for `CCCCCCCC/C=C\CCCCCCCC(=O)N(C)CC(=O)O`, the entry is “inactive”; as for `C=CC(=O)OCCC(F)(F)C(F)(F)C(F)(F)C(F)(F)F`, “inactive”; as for `CCOC(C=C(C)CCC=C(C)C)OCC`, “inactive”. The same measure, in the same setting: as for `Cc1cc(=O)[nH]c(C(C)C)n1`, the entry is “inactive”; as for `O=C(Cl)C(F)(F)C(F)(F)C(F)(F)C(F)(F)C(F)(F)C(F)(F)F`, “inactive”; as for `O=C1C=CC(=O)N1c1ccc(Cc2ccc(N3C(=O)C=CC3=O)cc2)cc1`, “inactive”. On the same count and under the same terms, as for `C=CC(=O)OCC(F)(F)C(F)(F)C(F)(F)C(F)(F)C(F)(F)C(F)(F)C(F)(F)C(F)F`, the entry is “inactive”. As usually defined, the AC50 is the concentration giving half of the maximal activity seen. Regarding `CC(C)(C)c1cc(CCC(=O)OCC(COC(=O)CCc2cc(C(C)(C)C)c(O)c(C(C)(C)C)c2)(COC(=O)CCc2cc(C(C)(C)C)c(O)c(C(C)(C)C)c2)COC(=O)CCc2cc(C(C)(C)C)c(O)c(C(C)(C)C)c2)cc(C(C)(C)C)c1O`, the AC50 was 22.3 µM (active).

With `CCCCOC(=O)C(C)O` (stereo not given), the molecule was classed as inactive. On to `O=C(O)C(F)(F)C(F)(F)C(F)(F)OC(F)(C(F)(F)F)C(F)(F)F`, for which the result was inactive.

As for `O=C(O)CCC(F)(F)C(F)(F)C(F)(F)F`, the molecule was classed as inactive. On to `Cc1cc(O)c(C(C)(C)C)cc1C(C)(C)C`, for which the AC50 was 2.58 µM (active). For `CC(C)CC=C(C=O)c1ccccc1`, the molecule was called inactive.

As to `CC1CCCCC1`, the call was inactive.

For the molecule `CNS(=O)(=O)C(F)(F)C(F)(F)C(F)(F)C(F)(F)C(F)(F)C(F)(F)C(F)(F)C(F)(F)F`, the call was inactive. The same measure, in the same setting: as for `CC(=O)c1ccccc1N`, the entry is “inactive”; as for `C=C(C)C(=O)OCC(F)(F)C(F)(F)C(F)(F)C(F)F`, “inactive”. Same read-out and setting: as for `OCC1CCCO1` (stereo not given), the entry is “inactive”.

Turning to `O=C(O)CCC(F)(F)C(F)(F)C(F)(F)C(F)(F)C(F)(F)C(F)(F)C(F)(F)F`, the half-maximal activity concentration (AC50) is 41.3 µM (active).

As to `Nc1cccnc1N`, the molecule was classed as inactive. For the molecule `Cc1ccc(O)c(-n2nc3ccccc3n2)c1`, the AC50 is 20.4 µM (active). `COc1ccccc1C=O`: the molecule was classed as inactive.

`O=C(O)C(F)(F)OC(F)(F)C(F)(F)OC(F)(F)C(F)(F)OC(F)(F)F`: the AC50 is 13.2 µM (active). On the same count and under the same terms, for `O=C(c1ccccc1)c1ccc(Cl)cc1` the value was 68.7 µM (active); for `OCCCC(F)(F)C(F)(F)C(F)(F)C(F)(F)C(F)(F)C(F)(F)C(F)(F)C(F)(F)F`, 2.86 µM (active). Turning to `F[Si-2](F)(F)(F)(F)F`, the outcome was inactive. The same measure, in the same setting: for `CCN(CC)c1ccc(N=Nc2ccccc2)cc1` the value was “inactive”; for `N#Cc1ccccc1O`, “inactive”; for `CCN=c1cc2oc3cc(NCC)c(C)cc3c(-c3ccccc3C(=O)OCC)c-2cc1C`, “inactive”. With `CCCCCCCCCCCC(=O)Cl`, the AC50 is 38.5 µM (active). Consider `CC(C)Nc1ccc(NC(C)C)c2c1C(=O)c1ccccc1C2=O`, for which the outcome was inactive. In the case of `CC(C)(C)C(=O)C1C(=O)c2ccccc2C1=O`, the call was inactive. For the molecule `CCN(CC)c1ccc(C=O)cc1`, the call was inactive. Same read-out and setting: for `O=C=NCc1cccc(CN=C=O)c1` the value was “inactive”. Same read-out and setting: as for `O=S(=O)(OCC(F)(F)F)C(F)(F)C(F)(F)C(F)(F)C(F)(F)F`, the entry is “inactive”.
